# High-throughput results: PubChem BioAssay, several laboratories
# rCAG binder: molecules binding r(CAG) RNA repeats; inhibition, % at 3 µM; actives 1.3% (n = 370,000); r(CAG) RNA repeat, TO-PRO-1 dye displacement fluorescence; AID 651821;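 active = inhibition above the plate cutoff, the mean of all test compounds on that plate plus 3 SD, cut at about 35% in these data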;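 note: higher means more dye released from RNA so lower well fluorescence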
# aDG glyco up: increases alpha dystroglycan glycosylation. activation, % at 10 µM. AID 624168. Pro5-aDG cells, alpha-DG glycosylation AlphaScreen (IIH6); 0% Pro5, 100% B10-LARGE cell signal. actives 0.22% (n = 360,000);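 active = activation of at least 8% versus controls, or a plate z-score of at least 8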;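 note: Pro5 are CHO cells carrying HIG-tagged alpha-DG that lacks glycosylation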
# PHOSPHO1 block: inhibitors of human PHOSPHO1 phosphatase; recombinant PHOSPHO1, absorbance phosphatase assay; inhibition, % at 13.3 µM; Q8TCT1; AID 1565; actives 1.1% (n = 290,000); in the data active = inhibition above about 60%
# Target sequence (Q8TCT1 whole entry, looked up): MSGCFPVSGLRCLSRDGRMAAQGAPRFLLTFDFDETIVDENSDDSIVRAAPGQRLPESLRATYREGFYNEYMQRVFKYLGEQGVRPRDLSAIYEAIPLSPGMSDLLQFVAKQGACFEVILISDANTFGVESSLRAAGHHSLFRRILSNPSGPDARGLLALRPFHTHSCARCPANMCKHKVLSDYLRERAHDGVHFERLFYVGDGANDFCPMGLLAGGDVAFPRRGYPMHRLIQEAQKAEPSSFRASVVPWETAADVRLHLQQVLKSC
# ALR inh: blocks human ALR sulfhydryl oxidase activity. P55789. purified ALR, DTT oxidation, H2O2 HRP-luminol luminescence. inhibition, % (test concentration not listed). actives 3.8% (n = 290,000). AID 485317;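 active = mean replicate inhibition above about 79%, with every replicate also reaching it, limit read from the data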
# A3A deaminase: blocks human APOBEC3A ssDNA deamination; P31941; recombinant A3A, FAM/TAMRA ssDNA deamination fluorescence; inhibition, % at 20 µM; actives 0.41% (n = 330,000);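 active = at least 40% inhibition at 20 µM here, with at most 30% in a related deaminase screen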
# A3G deaminase: blocks human APOBEC3G single-stranded DNA deamination; Q9HC16; recombinant A3G, ssDNA deamination FAM/TAMRA fluorescence; inhibition, % at 20 µM; actives 0.28% (n = 330,000); AID 493012;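 active = inhibition of at least 40% at 20 µM, with no more than 30% in the related APOBEC3A deaminase screen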
# Target sequence (Q9HC16 whole entry, looked up): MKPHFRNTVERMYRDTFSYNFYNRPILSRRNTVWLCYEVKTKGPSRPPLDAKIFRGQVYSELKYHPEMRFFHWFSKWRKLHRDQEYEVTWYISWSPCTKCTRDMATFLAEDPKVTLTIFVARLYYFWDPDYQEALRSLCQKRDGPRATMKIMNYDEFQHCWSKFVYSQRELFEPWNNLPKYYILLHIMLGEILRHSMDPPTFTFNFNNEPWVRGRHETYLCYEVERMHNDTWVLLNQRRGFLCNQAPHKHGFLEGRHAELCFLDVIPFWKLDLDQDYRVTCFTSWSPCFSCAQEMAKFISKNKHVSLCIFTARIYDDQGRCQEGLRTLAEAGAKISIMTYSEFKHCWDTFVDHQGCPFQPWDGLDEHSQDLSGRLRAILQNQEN
# Hits are given with their value; – = inactive; ? = inconclusive; · = no result shown. An excerpt weighted towards active compounds, which were near 5.4% of everything screened.
SMILES,rCAG binder,aDG glyco up,PHOSPHO1 block,ALR inh,A3A deaminase,A3G deaminase
CCCCCCCCCC1(CC(=O)OCC)SCCN1C(N)=O (centres undefined),–,–,·,·,·,·
CC(C)C[C@H]1COc2cc(N3CCCC3)ccc2S(=O)(=O)N1C,–,·,·,·,·,·
CCc1c(O)nc(SCC(=O)Nc2ccc(OC)cc2)n(C2CCCCC2)c1=O,–,–,–,98.6,–,–
Cn1ncc(C(N)=O)c1NC(=S)NC(=O)c1ccc(Br)o1,–,–,80,–,–,–
CC(=O)N1CC(=O)N=C1SCC(=O)Nc1nc(C)c(-c2ccccc2)s1,–,–,–,98.3,–,–
CCn1c(SCc2nc3cc(OC)c(OC)cc3c(=O)[nH]2)nc2ccccc21,–,–,60,–,–,–
COc1ccc([N+](=O)[O-])c(S(=O)(=O)c2ccccc2)n1,–,–,–,97.0,–,–
COc1ccc(Nc2cccc(Cl)c2)c(C(=O)O)c1,–,–,–,98.4,–,–
Cc1scc(-c2n[nH]c(=S)n2C(C)c2ccccc2)c1C (centres undefined),–,–,–,83.1,–,–
C=CCNc1cccc2c1S(=O)(=O)N[C@H](Cc1ccccc1)CO2,–,·,·,·,·,·
CCOC(=O)Cc1csc(NC(=O)NC2(C(F)(F)F)Oc3cc(Cl)c(Cl)cc3O2)n1,–,–,–,98.4,–,–
Cn1nnnc1SCC(=O)NCc1ccc2c(c1)OCO2,–,–,–,–,–,–
Cc1cc(C(=O)Nc2ccccc2Cc2ccccc2)no1,–,–,66,–,–,–
CCc1ccccc1N/N=C(/C)c1c(O)cc(C)oc1=O,–,–,–,98.1,–,–
CCOC(=O)NNc1ccccc1,–,–,–,–,–,–
O=C(Cn1nnc(-c2ccccc2F)n1)NCc1ccco1,–,–,66,–,–,–
Cc1ccccc1-n1c(-c2csc(C)c2C)n[nH]c1=S,–,–,–,–,–,–
C=CCn1c(-c2ccc(OC)cc2)csc1=Nc1c(C)n(C)n(-c2ccccc2)c1=O,–,–,–,–,–,–
COc1ccc(NC2CCCN(C(=O)c3cccnc3)C2)cc1 (centres undefined),–,–,–,97,–,–
Fc1ccc(NC(=S)N2CCN(c3cccc(C(F)(F)F)c3)CC2)cc1,–,–,–,–,–,–
O=C(O)Cc1ccc(O)c(O)c1,–,–,–,98,–,–
COc1ccc2c(c1)c(C(=O)CNc1nc(C)cs1)c(C)n2C,–,–,81,98,–,–
COc1ccc(Cc2nnc(NS(=O)(=O)c3ccc(NC(C)=O)cc3)s2)cc1,–,–,–,–,–,–
CCCCCCC12C(=Cc3cc4c(cc31)OCCO4)c1cc(OC)c(OC)cc1C(CC(=O)NCc1ccccc1)N2C(=O)OC (centres undefined),–,·,·,·,·,·
CCC(COC)Oc1cc(NCc2ccccc2)c2ncn(C(C)C)c2c1 (centres undefined),–,–,·,83,–,–
SMILES,rCAG binder,aDG glyco up,PHOSPHO1 block,ALR inh,A3A deaminase,A3G deaminase
CCC(C)(C)C1CCc2c(sc(N)c2C(N)=O)C1 (centres undefined),–,–,–,?,–,–
O=C1NC2(CCCCC2)C(=O)N1CCS(=O)(=O)Oc1ccc(Br)cc1,–,–,–,–,–,–
CCOc1ccc(NC(=S)NCCCn2ccnc2)cc1,–,–,–,–,–,–
COc1cccc2cc(-c3ccccc3)oc12,–,–,·,–,–,–
COc1cccc(Cn2cnc3c(N)c(C)c(C)cc32)c1,–,–,–,–,–,–
O=C(c1ccccc1)N1CCN=C1SCc1ccc([N+](=O)[O-])cc1,–,–,–,99,–,–
COc1ccc(CNC(=O)CN(c2ccc(C)cc2)S(=O)(=O)c2c(C)noc2C)cc1,–,–,–,–,–,–
COC(=O)[C@]12C[C@H](CC(=O)NCCC(C)C)C(=O)N(CCC3=CCCCC3)C1=C[C@H](COCc1ccccc1)O[C@@H]2C,–,·,·,·,·,·
CN(C)CCn1c2c(c(SCC(=O)Nc3ccc4c(c3)OCCO4)nc1=O)CCC2,–,–,·,97,–,–
CCOC(=O)[C@@]12CCCC3=C1N(CCC3)C(=O)[C@H]2CC(=O)N1CCSCC1,–,·,·,·,·,·
CCOC(=O)C1=C(C)N=c2s/c(=C/c3ccco3)c(=O)n2C1c1cccc(OC)c1 (centres undefined),·,·,66,·,–,–
Nn1c(SCC(=O)Nc2ccccc2-c2ccccc2)nnc1-c1cc(-c2ccc(Cl)cc2)n[nH]1,–,·,·,·,·,·
CN(C)c1ccc(/C=C2/NC(=O)NC2=O)cc1,–,–,–,99,–,–
CC1(C(=O)NS(=O)(=O)c2ccc(Cl)s2)CCN1C(=O)CCc1ccccc1 (centres undefined),–,–,·,·,·,·
Cc1ccc2[nH]c(C)c(CCNC(=O)c3c(N)no[n+]3[O-])c2c1,–,–,–,99,–,–
COc1ccc(C)cc1NC(=O)CCN1CCN(c2ccccc2)CC1,–,–,–,95,–,–
C/C(=N\Nc1ccc(S(=O)(=O)N2CCCCC2)cn1)c1ccc(O)cc1,–,–,·,91.4,–,–
COc1ccc(-c2nc(CS(=O)CC(=O)NCc3ccc(Cl)cc3)c(C)o2)cc1 (centres undefined),–,–,–,99,–,–
O=C(NC(=S)NC(=O)c1ccccc1F)c1ccccc1F,–,–,–,89,–,–
COC(=O)C1CN(CC(C)C)CCS(=O)(=O)N1Cc1ccc(OC)cc1 (centres undefined),–,·,·,·,·,·
COC(=O)CSc1nc(C)c(C)c(C)c1C(N)=O,–,–,62,–,–,–
CCCCN(C(=O)c1ccccc1Br)C(c1ccc(OC)cc1)c1nc2ccccc2[nH]1 (centres undefined),–,–,·,·,·,·
COc1cccc(C(c2sc3nc(C)nn3c2O)N2CCc3ccccc3C2)c1 (centres undefined),–,–,74,–,–,–
COc1ccc(-n2c(SCC(=O)Nc3ccc(S(=O)(=O)Nc4cc(C)nc(C)n4)cc3)nnc2-c2ccco2)cc1,–,·,·,·,·,·
CCN(CC)c1ccc2ccc(=O)oc2c1,–,–,–,98.4,–,–
SMILES,rCAG binder,aDG glyco up,PHOSPHO1 block,ALR inh,A3A deaminase,A3G deaminase
Nc1ccc2oc(-c3cccc4ccccc34)nc2c1,–,–,–,?,–,–
CN1C2=N[C@H](c3ccccc3)CC(=O)N2/C(=C\c2ccccc2)C1Cc1ccccc1 (some centres undefined),–,·,·,·,·,·
COc1ccc(N/N=C(\C=N\O)C(=O)c2ccc(OC)cc2)cc1,–,–,–,93,–,–
CSCCC(c1nc2ccccc2[nH]1)n1c(/C=C/c2ccc(Cl)cc2)nc2ccccc21 (centres undefined),–,·,·,·,·,·
Cc1cccc(C(=O)OCC(=O)N2CCN(C(=O)c3ccco3)CC2)c1O,–,–,·,–,–,–
Cc1ccc(NC(=O)CN2C(=O)CCSc3ccccc32)cc1C,–,·,·,·,·,·
